Measurements reported in the supplement of paper PMC8253809.
Where “and” joins values, the source holds several entries; their conditions need not be identical. Equal entries are not always repeated.

Experiments:
Experiment in all cases: growth inhibition (% activity, log2 RLU normalised to DMSO / staurosporine); higher = more growth inhibition
Conditions in all cases: 33 µM
DIPGX29 = tested on: DIPGX29 (H3.3 K27M diffuse intrinsic pontine glioma line)
Outline: (§1)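 The growth-inhibition value comes from CellTiter-Glo luminescence, log2-transformed, normalised per plate to % activity between solvent and positive control wells, and taken as the median over replicates. Treatment of pHGG cell lines and H9-derived neural stem cells with approved drugs was at a single final concentration of about 33 μM, in triplicate, for 7 days at 37 °C, 5% CO2.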

DIPGX37 = tested on: DIPGX37 (H3.3 K27M diffuse intrinsic pontine glioma line)
Outline: as §1

DIPGX7 = tested on: DIPGX7 (H3.3 K27M diffuse intrinsic pontine glioma line)
Outline: as §1

DIPGX9 = tested on: DIPGX9 (diffuse intrinsic pontine glioma line)
Outline: as §1

HGGX39 = tested on: HGGX39 (paediatric high-grade glioma line)
Outline: as §1

HGGX6 = tested on: HGGX6 (H3.3 G34R paediatric high-grade glioma line)
Outline: as §1

HNSC = tested on: HNSC
Outline: as §1

SUDIPGIV = tested on: SUDIPGIV (diffuse intrinsic pontine glioma line)
Outline: as §1

SUDIPGVI = tested on: SUDIPGVI (diffuse intrinsic pontine glioma line)
Outline: as §1

SUDIPGXIII = tested on: SUDIPGXIII (diffuse intrinsic pontine glioma line)
Outline: as §1

Compound | growth inhibition (DIPGX29) | growth inhibition (DIPGX37) | growth inhibition (DIPGX7) | growth inhibition (DIPGX9) | growth inhibition (HGGX39) | growth inhibition (HGGX6) | growth inhibition (HNSC) | growth inhibition (SUDIPGIV) | growth inhibition (SUDIPGVI) | growth inhibition (SUDIPGXIII)
Cc1[nH]c(=O)c(C#N)cc1-c1ccncc1 | 1.05% | 4.4% | 1.37% | 1.64% | 3.34% | -0.118% | 3.65% | 2.63% | 4.48% | -1.25%
Nc1ncn([C@H]2C[C@H](O)[C@@H](CO)O2)c(=O)n1 | 2.35% | 0.227% | 3.51% | 4.93% | 4.99% | 3.19% | 27.6% | 5.46% | 2.19% | 1.68%
CCN1CC(CCN2CCOCC2)C(c2ccccc2)(c2ccccc2)C1=O (stereo not given) | 3.26% | 4.12% | 3.42% | 1.56% | 3.54% | 3.39% | 6.96% | 3.42% | 2.27% | -0.683%
Nc1ncnc2c1ncn2[C@@H]1O[C@H](COP(=O)(O)OP(=O)(O)OP(=O)(O)O)[C@@H](O)[C@H]1O | 1.45% | 3.53% | 0.965% | 2.77% | 1.53% | 2.37% | 1.17% | 0.305% | 3.67% | 1.19%
CC(=O)S[C@@H]1CC2=CC(=O)CC[C@]2(C)[C@H]2CC[C@@]3(C)[C@@H](CC[C@@]34CCC(=O)O4)[C@H]12 | 1.45% | 4.15% | 2.4% | 1.65% | 4.84% | 2.78% | 1.61% | 1.73% | 2.19% | 0.862%
CCCCCCCCCCCC[N+](C)(C)CCOc1ccccc1 | 59% | 58.8% | 53.9% | 57.2% | 62.1% | 56.8% | 55.6% | 55.7% | 63.2% | 70.1%
COc1c(N2CCNC(C)C2)c(F)cc2c(=O)c(C(=O)O)cn(C3CC3)c12 (stereo not given) | 0.952% | -1.73% | 2.3% | 1.28% | 4.77% | 0.493% | 8.87% | 1% | 2.31% | 1.42%
CCOC(=O)C1=C(C)NC(C)=C(C(=O)OCC)C1c1ccccc1/C=C/C(=O)OC(C)(C)C | 5.9% | -3.39% | 7.49% | 4.68% | 24.1% | 2.24% | 46.6% | 12.7% | 1.91% | 7.34%
OC(CCN1CCCCC1)(c1ccccc1)C1CC2C=CC1C2 (stereo not given) | -0.000402% | -2.1% | 1.09% | -1.44% | -1.06% | -1.38% | 0.31% | -2.82% | -4.33% | 1%
O=c1[nH]c(=O)n([C@H]2C[C@H](O)[C@@H](CO)O2)cc1F | 18.6% | 6.96% | 12.8% | 10.7% | 10.9% | 14.3% | 67.3% | 26.2% | 4.66% | 6.72%
CC(C(=O)O)c1ccc(C(=O)c2cccs2)cc1 (stereo not given) | -1.23% | -0.791% | -0.391% | -0.699% | -0.848% | 1.96% | -0.802% | -4.32% | 0.938% | -0.105%
O=S(=O)(O)NC1CCCCC1 | 0.811% | 0.93% | 1.03% | 0.594% | 2.81% | 1.56% | 0.385% | 0.0436% | 0.0298% | -1.99%
OC(CCN1CCCCC1)(c1ccccc1)c1ccccc1 | -0.46% | 1.3% | -0.768% | -0.762% | -0.68% | 0.348% | -1.66% | -1.24% | 0.131% | 1.07%
CCN(CC)C(=S)SSC(=S)N(CC)CC | 1.19% | 3.53% | 5.8% | 10.8% | 3.44% | 3.72% | 50% | -0.505% | 1.15% | 0.0312%
CN(C)CCC(c1ccccc1)c1ccccn1 (stereo not given) | 1.43% | 4.57% | 2.52% | 0.794% | 3.82% | 3.28% | 1.8% | 1.78% | 2.2% | 0.511%
N#Cc1c(N(CC(=O)O)CC(=O)O)sc(C(=O)O)c1CC(=O)O | -0.0468% | -1.11% | -0.504% | 1.29% | 1.34% | -1.45% | 27.7% | 1.52% | 0.043% | -2.77%
Cc1cc2c(s1)Nc1ccccc1N=C2N1CCN(C)CC1 | 1.66% | 3.63% | 1.48% | 2.04% | 4.5% | 0.504% | 3.31% | 3.12% | 3.75% | -0.29%
Nc1ccc(S(=O)(=O)Nc2ccccn2)cc1 | 0.131% | -0.785% | -0.925% | -0.171% | 0.333% | 0.609% | 0.764% | -1.02% | 1.15% | -1.65%
CNC[C@H](O)[C@@H](O)[C@H](O)[C@H](O)CO | 1.22% | 3.72% | 2.92% | 1.9% | 4.71% | 1.37% | 3.01% | 2.28% | 3.8% | -1.42%
Nc1ccn([C@H]2CC[C@@H](CO)O2)c(=O)n1 | 1.28% | 0.314% | 0.245% | 2.8% | 6.49% | 1.48% | 17.8% | 15.2% | 0.499% | 1.84%

Compound | growth inhibition (DIPGX29) | growth inhibition (DIPGX37) | growth inhibition (DIPGX7) | growth inhibition (DIPGX9) | growth inhibition (HGGX39) | growth inhibition (HGGX6) | growth inhibition (HNSC) | growth inhibition (SUDIPGIV) | growth inhibition (SUDIPGVI) | growth inhibition (SUDIPGXIII)
O=S(=O)(O)Oc1ccc(C(c2ccc(OS(=O)(=O)O)cc2)c2ccccn2)cc1 | -1.54% | -1.27% | -2.88% | -1.22% | -0.859% | -1.53% | -1.57% | -2.15% | -2.91% | 0.476%
CNCCCC12CCC(c3ccccc31)c1ccccc12 | -1.06% | -0.189% | 1.34% | -1.84% | -0.798% | -0.808% | 27.6% | -1.99% | -4.58% | 0.908%
CC1(C)[C@@H](OC(=O)CCC(=O)O)CC[C@]2(C)[C@H]3C(=O)C=C4[C@@H]5C[C@@](C)(C(=O)O)CC[C@]5(C)CC[C@@]4(C)[C@]3(C)CC[C@@H]12 | -0.0896% | -1.93% | -0.476% | -0.36% | 1.22% | -0.666% | 0.455% | -0.927% | 2.1% | 0.0653%
Cn1cnc([N+](=O)[O-])c1Sc1ncnc2[nH]cnc12 | 15.9% | 9.81% | 21.6% | 13.8% | 18.2% | 18.5% | 55.8% | 32.2% | 8.24% | 17.1%
COC(=O)C1=C(C)NC(C)=C(C(=O)OCCN(C)Cc2ccccc2)C1c1cccc([N+](=O)[O-])c1 (stereo not given) | 1.83% | 4.39% | 2.64% | 2.12% | 6.81% | 0.277% | 13% | 3.58% | -1.74% | 2.92%
CCOC(=O)c1ccc(N)cc1 | -1.1% | 0.286% | -0.777% | -2.99% | -1.05% | -1.96% | -1.55% | -0.0558% | -0.0967% | 0.467%
COCCOC(=O)C1=C(C)NC(C)=C(C(=O)OC(C)C)C1c1cccc([N+](=O)[O-])c1 (stereo not given) | -0.32% | 0.964% | -0.466% | 0.313% | 1.43% | -1.47% | 2.29% | 0.263% | 1.28% | 2.89%
CC(=O)O[C@@]12CO[C@@H]1C[C@H](O)[C@@]1(C)C(=O)[C@H](O)C3=C(C)[C@@H](OC(=O)[C@H](O)[C@@H](NC(=O)OC(C)(C)C)c4ccccc4)C[C@@](O)([C@@H](OC(=O)c4ccccc4)[C@H]21)C3(C)C | 8.91% | 8.27% | 8.76% | 19.3% | 24.5% | 15.8% | 55.1% | 21.6% | 8.93% | 6.64%
CN(CCOc1ccc(CC2SC(=O)NC2=O)cc1)c1ccccn1 (stereo not given) | 0.694% and -0.307% and -1.83% | 3.97% and -0.209% and -2.53% | 1.8% and -0.988% and -1.81% | 2.03% and 1.11% and 0.786% | 1.62% and 0.821% and 0.11% | 1.66% and 0.11% and -0.818% | -0.719% and -0.633% and -2.63% | 4.42% and -0.944% and -1.21% | 1.7% and -0.11% and -0.397% | -15.6% and -1.12%
CCn1cc(C(=O)O)c(=O)c2cc(F)c(N3CCNC(C)C3)c(F)c21 (stereo not given) | -4.04% | -2.84% | -0.94% | -2.66% | -4.99% | -5.88% | 9.04% | -2.28% | -4.26% | 1.13%
CC(C)OC(=O)C(C(=O)OC(C)C)=C1SC=CS1 | 12.7% | 6.67% | 26.1% | 4.32% | 8.43% | 13.3% | 43.7% | 16.3% | -3.26% | 2.97%
CC(C)c1nc(N(C)S(C)(=O)=O)nc(-c2ccc(F)cc2)c1C=CC(O)CC(O)CC(=O)O (stereo not given) | 7.07% | -1.35% | 16.7% | 4.14% | 24.4% | 15.9% | 73.3% | 21.5% | -6.26% | 17%
CCC(=O)O[C@]1(C(=O)CCl)[C@@H](C)C[C@H]2[C@@H]3C[C@H](F)C4=CC(=O)C=C[C@]4(C)[C@@]3(F)[C@@H](O)C[C@@]21C | 3.65% | 5.29% | 1.18% | 4.83% | 7.98% | 1.82% | -1.07% | 1.52% | 3.9% | 1.38%
CCOC(=O)[C@H](CCc1ccccc1)N[C@H]1CCCN2CCC[C@@H](C(=O)O)N2C1=O | 2.06% | 3.84% | 3.15% | 2.7% | 2.78% | 1.01% | 9.63% | 0.443% | 4.92% | -0.861%
C[C@@H]1CN(c2c(F)c(N)c3c(=O)c(C(=O)O)cn(C4CC4)c3c2F)C[C@H](C)N1 | 0.694% | 1.71% | 3.53% | 1.04% | 1.49% | -2.08% | 33.6% | 1.6% | -0.838% | -0.539%
CC[C@]1(O)C[C@H]2CN(CCc3c([nH]c4ccccc34)[C@@](C(=O)OC)(c3cc4c(cc3OC)N(C=O)[C@H]3[C@@](O)(C(=O)OC)[C@H](OC(C)=O)[C@]5(CC)C=CCN6CC[C@]43[C@@H]65)C2)C1 | 23.4% | 12.5% | 15.1% | 22.7% | 21.3% | 17.5% | 60.5% | 35.7% | 38.9% | 30.9%
Clc1ccc(COC(Cn2ccnc2)c2ccc(Cl)cc2Cl)c(Cl)c1 (stereo not given) | 3.52% and 3.73% | 2.39% and 1.02% | 2.11% and 1.8% | 4.24% and 1.75% | 8.09% and 4.5% | 8.84% and 5.54% | 8.12% and 18.4% | 11.2% and 18.5% | 2.08% and 0.276% | 8.9% and 4.15%
CC(=O)Oc1ccccc1C(=O)Nc1ncc([N+](=O)[O-])s1 | 0.503% | 4.15% | 3.15% | 1.52% | 3.31% | 1.98% | 7.17% | 3.07% | 1.06% | 63.6%
CCCN[C@H]1CCc2nc(N)sc2C1 | -1.19% and -0.0554% | -0.814% and -5.15% | -0.691% and -0.331% | -0.203% and -1.15% | -0.555% and -2.37% | 3.71% and 0.0769% | -2.69% and 0.0733% | -0.717% and -1.61% | -0.616% and -4.53% | -6.77% and -0.361%
